Measurements as given in PMC7862700, “An all-to-all approach to the identification of sequence-specific readers for epigenetic DNA modifications on cytosine”.

Assays:
Test in all cases: DAPPL (digital affinity profiling via proximity ligation, sequencing); 10 mM Tris-HCl pH 7.5, 50 mM NaCl, 1 mM DTT, 4% glycerol, room temperature, 30 min; GST-TFs on glutathione beads, 16-mer random dsDNA library, 0.1% formaldehyde crosslink after washing; high values mean tight binding
FLI1 = target: T1, FLI1 (Homo sapiens, UniProt Q01543 1-452); settings: protein: recombinant; tags: N-terminal GST; dsDNA, one strand shown
T1 sequence: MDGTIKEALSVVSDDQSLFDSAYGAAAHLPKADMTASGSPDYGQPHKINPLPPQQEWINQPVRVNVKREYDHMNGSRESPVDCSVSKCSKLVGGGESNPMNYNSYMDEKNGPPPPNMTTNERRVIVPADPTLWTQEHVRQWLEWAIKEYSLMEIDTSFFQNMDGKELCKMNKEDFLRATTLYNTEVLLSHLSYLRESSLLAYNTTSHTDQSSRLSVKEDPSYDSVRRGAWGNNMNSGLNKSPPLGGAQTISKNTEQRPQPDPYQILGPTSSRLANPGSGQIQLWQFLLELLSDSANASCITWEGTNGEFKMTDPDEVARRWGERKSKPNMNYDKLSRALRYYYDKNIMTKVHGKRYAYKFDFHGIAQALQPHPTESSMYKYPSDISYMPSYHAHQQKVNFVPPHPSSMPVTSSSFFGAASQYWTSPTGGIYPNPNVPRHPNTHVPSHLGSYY
Summary of the method: (§1)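 Yeast served to express human transcription factors as GST fusions, which were then captured on glutathione beads and labelled with DNA barcodes. Pooled with a tag-only sample, they were incubated with 200 nmole of a 16-mer random double-stranded DNA library for 30 min at room temperature in Tris/NaCl/DTT/glycerol buffer, washed, crosslinked with 0.1% formaldehyde, ligated by proximity, amplified by PCR and sequenced. Dividing each hexamer's read frequency for a factor by its frequency for the tag-only sample gives the binding signal.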

ELK1 = target: T2, ELK1 (Homo sapiens, UniProt P19419 1-428); settings: protein: recombinant; tags: N-terminal GST; dsDNA, one strand shown
T2 sequence: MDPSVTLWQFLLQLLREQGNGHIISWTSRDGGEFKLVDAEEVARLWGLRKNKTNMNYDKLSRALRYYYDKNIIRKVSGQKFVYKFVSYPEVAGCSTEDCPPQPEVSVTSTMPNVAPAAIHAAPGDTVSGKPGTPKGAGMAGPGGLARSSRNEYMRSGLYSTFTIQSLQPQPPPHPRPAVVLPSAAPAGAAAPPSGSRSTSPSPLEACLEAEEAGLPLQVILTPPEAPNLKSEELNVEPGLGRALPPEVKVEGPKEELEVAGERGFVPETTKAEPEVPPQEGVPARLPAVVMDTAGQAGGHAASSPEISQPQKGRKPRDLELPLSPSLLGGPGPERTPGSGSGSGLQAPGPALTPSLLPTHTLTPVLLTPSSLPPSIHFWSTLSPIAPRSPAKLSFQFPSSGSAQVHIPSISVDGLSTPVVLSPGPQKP
Summary of the method: as §1

GABPA = target: T3, GABPA (Homo sapiens, UniProt Q06546 1-454); settings: protein: recombinant; tags: N-terminal GST; dsDNA, one strand shown
T3 sequence: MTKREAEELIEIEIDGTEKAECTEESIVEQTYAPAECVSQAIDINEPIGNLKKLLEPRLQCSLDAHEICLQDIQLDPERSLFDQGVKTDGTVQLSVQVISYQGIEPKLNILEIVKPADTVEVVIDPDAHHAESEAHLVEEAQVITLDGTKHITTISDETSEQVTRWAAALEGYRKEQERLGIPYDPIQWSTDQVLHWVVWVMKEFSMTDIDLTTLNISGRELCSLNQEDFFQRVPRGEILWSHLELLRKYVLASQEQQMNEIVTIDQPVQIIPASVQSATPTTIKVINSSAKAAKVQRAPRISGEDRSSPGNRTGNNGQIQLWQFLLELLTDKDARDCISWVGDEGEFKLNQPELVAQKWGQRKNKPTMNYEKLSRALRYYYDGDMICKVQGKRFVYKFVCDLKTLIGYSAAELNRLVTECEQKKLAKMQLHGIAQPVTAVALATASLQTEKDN
Summary of the method: as §1

ERG = target: T4, ERG (Homo sapiens, UniProt P11308 1-479); settings: protein: recombinant; tags: N-terminal GST; dsDNA, one strand shown
T4 sequence: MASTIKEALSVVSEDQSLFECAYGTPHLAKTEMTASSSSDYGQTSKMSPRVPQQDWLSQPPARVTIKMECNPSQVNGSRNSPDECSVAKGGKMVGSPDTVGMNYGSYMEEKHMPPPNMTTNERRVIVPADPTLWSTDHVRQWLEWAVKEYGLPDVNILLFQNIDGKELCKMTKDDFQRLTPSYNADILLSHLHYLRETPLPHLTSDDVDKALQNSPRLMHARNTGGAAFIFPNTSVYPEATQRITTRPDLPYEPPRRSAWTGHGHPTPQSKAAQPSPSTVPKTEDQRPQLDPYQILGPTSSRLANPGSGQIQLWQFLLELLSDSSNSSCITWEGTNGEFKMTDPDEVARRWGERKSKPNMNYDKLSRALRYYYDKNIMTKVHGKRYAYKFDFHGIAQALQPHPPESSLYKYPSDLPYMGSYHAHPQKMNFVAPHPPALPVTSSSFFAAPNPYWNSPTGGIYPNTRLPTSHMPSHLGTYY
Summary of the method: as §1

ELF1 = ELF1 (Homo sapiens, UniProt P32519 1-619); settings: protein: recombinant; tags: N-terminal GST; dsDNA, one strand shown
Summary of the method: as §1

EHF = target: T5, EHF (Homo sapiens, UniProt Q9NZC4 1-300); settings: protein: recombinant; tags: N-terminal GST; dsDNA, one strand shown
T5 sequence: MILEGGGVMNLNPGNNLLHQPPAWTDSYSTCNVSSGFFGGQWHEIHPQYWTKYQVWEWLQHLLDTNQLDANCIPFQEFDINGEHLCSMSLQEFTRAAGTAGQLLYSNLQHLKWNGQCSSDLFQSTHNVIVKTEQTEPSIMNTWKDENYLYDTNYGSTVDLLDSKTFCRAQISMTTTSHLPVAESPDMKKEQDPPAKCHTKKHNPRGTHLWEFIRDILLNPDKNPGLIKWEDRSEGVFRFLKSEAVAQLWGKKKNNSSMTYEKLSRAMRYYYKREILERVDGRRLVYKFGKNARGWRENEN
Summary of the method: as §1

SPI1 = SPI1 (Homo sapiens, UniProt P17947 1-270); settings: protein: recombinant; tags: N-terminal GST; dsDNA, one strand shown
Summary of the method: as §1

SPIB = SPIB (Homo sapiens, UniProt Q01892 1-262); settings: protein: recombinant; tags: N-terminal GST; dsDNA, one strand shown
Summary of the method: as §1

ELK3 = target: T6, ELK3 (Homo sapiens, UniProt P41970 1-407); settings: protein: recombinant; tags: N-terminal GST; dsDNA, one strand shown
T6 sequence: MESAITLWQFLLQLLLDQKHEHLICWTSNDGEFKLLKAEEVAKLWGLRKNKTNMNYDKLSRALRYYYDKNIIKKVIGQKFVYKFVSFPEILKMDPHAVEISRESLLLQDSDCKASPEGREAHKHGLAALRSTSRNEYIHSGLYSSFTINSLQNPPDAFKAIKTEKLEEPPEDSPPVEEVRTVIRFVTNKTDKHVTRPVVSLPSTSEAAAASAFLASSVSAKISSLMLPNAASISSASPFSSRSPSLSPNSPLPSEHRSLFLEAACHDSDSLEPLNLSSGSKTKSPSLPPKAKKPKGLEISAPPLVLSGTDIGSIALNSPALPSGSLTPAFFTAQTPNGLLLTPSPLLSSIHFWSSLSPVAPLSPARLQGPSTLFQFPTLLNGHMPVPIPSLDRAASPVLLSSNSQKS
Summary of the method: as §1

FEV = target: T7, FEV (Homo sapiens, UniProt Q99581 1-238); settings: protein: recombinant; tags: N-terminal GST; dsDNA, one strand shown
T7 sequence: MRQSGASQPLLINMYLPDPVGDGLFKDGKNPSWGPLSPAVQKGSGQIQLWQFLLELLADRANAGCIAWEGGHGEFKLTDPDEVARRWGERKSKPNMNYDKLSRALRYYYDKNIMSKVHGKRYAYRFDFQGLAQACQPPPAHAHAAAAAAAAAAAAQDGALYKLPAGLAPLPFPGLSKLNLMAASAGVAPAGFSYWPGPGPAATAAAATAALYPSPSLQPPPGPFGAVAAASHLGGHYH
Summary of the method: as §1

ETV5 = ETV5 (Homo sapiens, UniProt P41161 1-510); settings: protein: recombinant; tags: N-terminal GST; dsDNA, one strand shown
Summary of the method: as §1

HSF1 = HSF1 (Homo sapiens, UniProt Q00613 1-529); settings: protein: recombinant; tags: N-terminal GST; chain copies: 3; dsDNA, one strand shown
Summary of the method: as §1

SPIC = target: T8, SPIC (Homo sapiens, UniProt Q8N5J4 1-248); settings: protein: recombinant; tags: N-terminal GST; dsDNA, one strand shown
T8 sequence: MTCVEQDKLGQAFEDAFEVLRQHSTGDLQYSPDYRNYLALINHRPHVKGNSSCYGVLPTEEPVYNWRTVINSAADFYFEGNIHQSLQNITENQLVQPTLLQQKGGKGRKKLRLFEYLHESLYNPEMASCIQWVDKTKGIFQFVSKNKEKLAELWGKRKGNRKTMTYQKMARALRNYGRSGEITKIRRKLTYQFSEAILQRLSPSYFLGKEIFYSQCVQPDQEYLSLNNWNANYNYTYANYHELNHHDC
Summary of the method: as §1

ELF4 = ELF4 (Homo sapiens, UniProt Q99607 1-663); settings: protein: recombinant; tags: N-terminal GST; dsDNA, one strand shown
Summary of the method: as §1

ELK4 = target: T9, ELK4 (Homo sapiens, UniProt P28324-2 1-405); settings: protein: recombinant; tags: N-terminal GST; dsDNA, one strand shown
T9 sequence: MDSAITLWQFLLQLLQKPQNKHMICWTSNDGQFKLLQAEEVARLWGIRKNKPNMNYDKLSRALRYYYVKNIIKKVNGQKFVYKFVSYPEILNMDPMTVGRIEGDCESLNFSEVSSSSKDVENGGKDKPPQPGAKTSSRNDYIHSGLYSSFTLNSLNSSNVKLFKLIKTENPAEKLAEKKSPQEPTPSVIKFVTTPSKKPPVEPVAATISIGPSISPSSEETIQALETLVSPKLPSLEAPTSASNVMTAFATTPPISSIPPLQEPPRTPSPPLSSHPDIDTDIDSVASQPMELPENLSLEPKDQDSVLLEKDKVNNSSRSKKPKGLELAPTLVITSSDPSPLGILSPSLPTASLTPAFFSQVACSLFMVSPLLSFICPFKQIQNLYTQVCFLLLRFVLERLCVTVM
Summary of the method: as §1

CRX = CRX (Homo sapiens, UniProt O43186 1-299); settings: protein: recombinant; tags: N-terminal GST; dsDNA, one strand shown
Summary of the method: as §1

ETV1 = ETV1 (Homo sapiens, UniProt P50549 1-477); settings: protein: recombinant; tags: N-terminal GST; dsDNA, one strand shown
Summary of the method: as §1

ETV2 = target: T10, ETV2 (Homo sapiens, UniProt O00321 1-342); settings: protein: recombinant; tags: N-terminal GST; dsDNA, one strand shown
T10 sequence: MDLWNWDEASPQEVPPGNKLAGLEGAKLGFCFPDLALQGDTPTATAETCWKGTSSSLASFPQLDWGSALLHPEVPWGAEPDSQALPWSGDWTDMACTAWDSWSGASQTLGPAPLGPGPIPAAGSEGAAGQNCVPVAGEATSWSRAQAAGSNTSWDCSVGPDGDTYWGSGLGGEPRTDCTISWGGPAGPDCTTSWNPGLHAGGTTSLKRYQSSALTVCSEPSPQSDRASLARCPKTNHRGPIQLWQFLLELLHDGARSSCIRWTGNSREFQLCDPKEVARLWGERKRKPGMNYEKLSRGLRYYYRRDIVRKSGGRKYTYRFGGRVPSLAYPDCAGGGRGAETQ
Summary of the method: as §1

Chain of HSF1 (Q00613 whole entry): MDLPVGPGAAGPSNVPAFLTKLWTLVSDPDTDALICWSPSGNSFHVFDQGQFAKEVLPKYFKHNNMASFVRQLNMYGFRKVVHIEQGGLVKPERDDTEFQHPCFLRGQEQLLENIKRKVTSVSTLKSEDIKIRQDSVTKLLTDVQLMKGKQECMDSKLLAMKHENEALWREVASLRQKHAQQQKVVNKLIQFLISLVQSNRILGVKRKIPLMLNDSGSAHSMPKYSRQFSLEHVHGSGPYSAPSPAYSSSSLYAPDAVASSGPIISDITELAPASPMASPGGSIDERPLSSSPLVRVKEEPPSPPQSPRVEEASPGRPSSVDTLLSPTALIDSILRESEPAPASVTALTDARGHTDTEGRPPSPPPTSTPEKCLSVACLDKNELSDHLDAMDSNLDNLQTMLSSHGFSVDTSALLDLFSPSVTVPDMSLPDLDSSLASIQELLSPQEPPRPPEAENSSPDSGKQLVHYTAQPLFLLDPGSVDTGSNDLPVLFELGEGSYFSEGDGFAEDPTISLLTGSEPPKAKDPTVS
Chain of ETV1 (P50549 whole entry): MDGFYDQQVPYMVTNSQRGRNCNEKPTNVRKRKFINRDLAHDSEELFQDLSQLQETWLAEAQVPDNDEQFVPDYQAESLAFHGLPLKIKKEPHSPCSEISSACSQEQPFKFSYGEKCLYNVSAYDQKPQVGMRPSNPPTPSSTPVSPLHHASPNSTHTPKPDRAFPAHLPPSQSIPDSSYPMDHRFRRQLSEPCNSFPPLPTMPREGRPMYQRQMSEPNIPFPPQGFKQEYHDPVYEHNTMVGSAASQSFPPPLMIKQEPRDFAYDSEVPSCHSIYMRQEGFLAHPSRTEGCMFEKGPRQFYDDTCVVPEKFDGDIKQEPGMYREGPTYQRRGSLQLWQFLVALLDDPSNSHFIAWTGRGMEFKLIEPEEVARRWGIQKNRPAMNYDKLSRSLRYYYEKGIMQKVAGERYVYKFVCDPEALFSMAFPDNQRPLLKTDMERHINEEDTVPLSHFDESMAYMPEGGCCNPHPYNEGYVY
Chain of ELF1 (P32519 whole entry): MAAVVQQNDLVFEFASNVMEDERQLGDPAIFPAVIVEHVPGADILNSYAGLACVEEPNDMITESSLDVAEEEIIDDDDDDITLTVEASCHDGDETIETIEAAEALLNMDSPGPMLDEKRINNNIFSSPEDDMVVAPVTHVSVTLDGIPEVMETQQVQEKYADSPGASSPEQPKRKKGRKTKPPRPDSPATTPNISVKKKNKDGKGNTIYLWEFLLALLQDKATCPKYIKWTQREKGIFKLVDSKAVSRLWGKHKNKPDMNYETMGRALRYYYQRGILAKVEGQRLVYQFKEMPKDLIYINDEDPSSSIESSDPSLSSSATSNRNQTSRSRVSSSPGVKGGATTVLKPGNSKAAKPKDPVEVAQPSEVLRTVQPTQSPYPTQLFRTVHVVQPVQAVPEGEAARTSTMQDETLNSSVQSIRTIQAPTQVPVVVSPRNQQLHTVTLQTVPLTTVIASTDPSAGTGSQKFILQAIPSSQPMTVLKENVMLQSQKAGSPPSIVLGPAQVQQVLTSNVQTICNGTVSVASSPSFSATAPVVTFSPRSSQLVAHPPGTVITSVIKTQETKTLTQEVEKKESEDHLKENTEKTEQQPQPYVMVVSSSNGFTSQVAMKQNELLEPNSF
Chain of SPIB (Q01892 whole entry): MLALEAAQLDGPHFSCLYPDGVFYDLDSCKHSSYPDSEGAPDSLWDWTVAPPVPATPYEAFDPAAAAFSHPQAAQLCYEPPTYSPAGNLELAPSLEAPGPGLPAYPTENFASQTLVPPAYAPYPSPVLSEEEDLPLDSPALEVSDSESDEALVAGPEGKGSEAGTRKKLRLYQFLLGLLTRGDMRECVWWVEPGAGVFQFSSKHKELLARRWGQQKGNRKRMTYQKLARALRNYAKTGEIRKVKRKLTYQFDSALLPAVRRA
Chain of ETV5 (P41161 whole entry): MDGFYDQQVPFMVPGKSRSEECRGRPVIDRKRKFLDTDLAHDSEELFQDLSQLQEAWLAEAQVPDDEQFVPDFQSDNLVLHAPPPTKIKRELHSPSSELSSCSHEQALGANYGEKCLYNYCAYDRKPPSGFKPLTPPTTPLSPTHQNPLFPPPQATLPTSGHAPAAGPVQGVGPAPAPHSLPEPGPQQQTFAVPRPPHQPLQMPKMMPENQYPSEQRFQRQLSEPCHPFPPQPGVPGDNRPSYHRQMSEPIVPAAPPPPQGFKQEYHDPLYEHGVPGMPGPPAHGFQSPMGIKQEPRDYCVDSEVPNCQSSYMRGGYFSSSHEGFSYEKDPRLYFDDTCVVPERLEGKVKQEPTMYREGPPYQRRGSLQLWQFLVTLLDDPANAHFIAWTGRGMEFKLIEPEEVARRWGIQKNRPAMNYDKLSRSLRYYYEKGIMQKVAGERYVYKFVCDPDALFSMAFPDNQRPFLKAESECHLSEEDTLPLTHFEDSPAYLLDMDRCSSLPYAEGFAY
Chain of ELF4 (Q99607 whole entry): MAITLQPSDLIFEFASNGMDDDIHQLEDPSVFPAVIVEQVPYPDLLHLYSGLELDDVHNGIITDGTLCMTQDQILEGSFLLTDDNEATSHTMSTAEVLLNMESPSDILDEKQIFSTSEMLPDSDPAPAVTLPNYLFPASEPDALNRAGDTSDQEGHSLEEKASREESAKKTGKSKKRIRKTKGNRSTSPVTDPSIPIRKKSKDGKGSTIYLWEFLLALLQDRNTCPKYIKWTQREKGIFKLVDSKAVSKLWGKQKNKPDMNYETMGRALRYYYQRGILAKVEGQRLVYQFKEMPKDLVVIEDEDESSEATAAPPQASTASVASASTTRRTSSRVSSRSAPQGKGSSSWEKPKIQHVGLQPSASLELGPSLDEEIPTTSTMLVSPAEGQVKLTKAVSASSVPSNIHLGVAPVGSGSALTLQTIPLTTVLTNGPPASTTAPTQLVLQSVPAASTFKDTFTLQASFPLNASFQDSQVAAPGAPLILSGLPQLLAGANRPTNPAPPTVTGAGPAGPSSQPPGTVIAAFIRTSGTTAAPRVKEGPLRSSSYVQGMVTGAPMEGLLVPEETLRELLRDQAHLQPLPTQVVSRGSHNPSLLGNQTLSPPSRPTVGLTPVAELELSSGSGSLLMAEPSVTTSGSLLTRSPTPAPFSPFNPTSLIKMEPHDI
Chain of CRX (O43186 whole entry): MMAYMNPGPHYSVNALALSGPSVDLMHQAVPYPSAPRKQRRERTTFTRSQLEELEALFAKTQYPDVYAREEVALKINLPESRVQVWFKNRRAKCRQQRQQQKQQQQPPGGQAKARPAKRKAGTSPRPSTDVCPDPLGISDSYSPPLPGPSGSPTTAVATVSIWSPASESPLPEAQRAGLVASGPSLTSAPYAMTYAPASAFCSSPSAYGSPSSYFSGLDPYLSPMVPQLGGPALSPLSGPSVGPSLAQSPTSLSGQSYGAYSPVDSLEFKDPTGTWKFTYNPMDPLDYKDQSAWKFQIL

Sequence	binding signal (FLI1)	binding signal (ELK1)	binding signal (GABPA)	binding signal (ERG)	binding signal (ELF1)	binding signal (EHF)	binding signal (SPI1)	binding signal (SPIB)	binding signal (ELK3)	binding signal (FEV)	binding signal (ETV5)	binding signal (HSF1)	binding signal (SPIC)	binding signal (ELF4)	binding signal (ELK4)	binding signal (CRX)	binding signal (ETV1)	binding signal (ETV2)
TAGAAA	1.1 fold enrichment (6-mer frequency, TF over GST control)	1.03 fold enrichment (6-mer frequency, TF over GST control)	1.02 fold enrichment (6-mer frequency, TF over GST control)	1.04 fold enrichment (6-mer frequency, TF over GST control)	1.09 fold enrichment (6-mer frequency, TF over GST control)	1.07 fold enrichment (6-mer frequency, TF over GST control)	1.11 fold enrichment (6-mer frequency, TF over GST control)	1.11 fold enrichment (6-mer frequency, TF over GST control)	1.09 fold enrichment (6-mer frequency, TF over GST control)	1.04 fold enrichment (6-mer frequency, TF over GST control)	1.03 fold enrichment (6-mer frequency, TF over GST control)	3.06 fold enrichment (6-mer frequency, TF over GST control)	1.12 fold enrichment (6-mer frequency, TF over GST control)	1.1 fold enrichment (6-mer frequency, TF over GST control)	1.13 fold enrichment (6-mer frequency, TF over GST control)	1.58 fold enrichment (6-mer frequency, TF over GST control)	1.13 fold enrichment (6-mer frequency, TF over GST control)	
CTGTAA	1.06 fold enrichment (6-mer frequency, TF over GST control)		1.07 fold enrichment (6-mer frequency, TF over GST control)		1.12 fold enrichment (6-mer frequency, TF over GST control)	1.09 fold enrichment (6-mer frequency, TF over GST control)	1.11 fold enrichment (6-mer frequency, TF over GST control)	1.04 fold enrichment (6-mer frequency, TF over GST control)	1.24 fold enrichment (6-mer frequency, TF over GST control)		1.05 fold enrichment (6-mer frequency, TF over GST control)	1.09 fold enrichment (6-mer frequency, TF over GST control)	1.24 fold enrichment (6-mer frequency, TF over GST control)	1.06 fold enrichment (6-mer frequency, TF over GST control)	1.09 fold enrichment (6-mer frequency, TF over GST control)	1.25 fold enrichment (6-mer frequency, TF over GST control)	1 fold enrichment (6-mer frequency, TF over GST control)	1.21 fold enrichment (6-mer frequency, TF over GST control)
